Measured values taken from PubChem BioAssay AID1345083 (National Center for Advancing Translational Sciences (NCATS), 2018).
In all, about 94,000 compounds went through this assay and about 6,200 (6.6%) were called active. Inconclusive results (about 31%) are left out. Only a selection was taken, and actives are over-represented in it overall. Unmarked numbers belong to inactive results. The call rests on the fitted dose curve; in most records, active means well fitted inhibition curve with a large enough effect; inconclusive means small, poorly fitted or top-dose-only effect; inactive means flat fitted curve, though single readings scatter.

Assay: Cytotoxic Profiling in HEK 293 Cell Line of Diverse Libraries Using Quantitative High-Throughput Screening; further: nearly all actives have a fitted effect of over 60% in size
Conditions: HEK 293 viability, ATP luminescence (CellTiter-Glo), 48-72 h; series mostly up to 115 µM; activity change, negative = cytotoxicity: at the top concentration
Procedure, shortened: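 CellTiter-Glo luminescence (cellular ATP) was read after 48 or 72 hr of compound exposure at 37 degree Celsius. Cells were HEK 293 plated at 250 cells/well.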
On the % scale 0 is the no-effect control and ±100 the full control effect; potency means the concentration at half of the fitted maximal effect.

Compound	Potency	activity change, negative = cytotoxicity	outcome
CN(C)C(=O)c1nc(-c2cccnc2)c2ccccn12		1.69% [at 172 µM]	
COc1ccc(-c2nc(C(C)C)nc3c2CCN(C(=O)Cc2ccccn2)CC3)cc1		-14.6%	
CCc1ocnc1C(=O)NC1CC(c2cc(N3CCC(O)C3)ncn2)C1 (configuration not stated)			inactive
COc1ccc(C(=O)N2CCCC(Cc3nc(C4CCOCC4)no3)C2)cc1 (configuration not stated)		-0.205%	
Cc1nn2c(c1-c1ccccc1-c1ccccc1)N(C(=O)CN1CCOCC1)CCC2			inactive
CC1(C)[C@H](Cc2cc(CC3CCCCC3)on2)C[C@@H]1NC1CCOCC1	28.2 µM (active)		
O=C(NCC1CC1)c1cn(C2CN(C(=O)Nc3ccccc3)C2)nn1		3.71%	
CCc1nncn1C1CCN(S(=O)(=O)c2cc(F)ccc2OC)CC1		-19.1%	
O=C1NC2(CCN(C(=O)c3ccccn3)C2)Oc2ccccc21 (configuration not stated)		-8.41% [at 172 µM]	
Cc1nc(N2CCC(C(=O)NCc3ccc(C(C)C)cc3)CC2)cc(C(F)(F)F)n1	31.6 µM (active)		
CCOc1ccc(CN2CCN(CC(N)=O)CC2CCO)cc1 (configuration not stated)		-4.27%	
COc1cccc(-c2cc(C(=O)N3CCN(C(C)=O)CC3)c3cnn(C)c3n2)c1		-18.6%	
O=C1NC2(CCN(C(=O)c3ccccc3)C2)COc2ccccc21 (configuration not stated)	100 µM (active)		
Cc1ccc(-n2nc(C(=O)N3CC[C@](C)(O)C(C)(C)C3)c(O)cc2=O)cc1		1.18%	
CNC(=O)N1CCC2(CC1)CC(Cc1cccc(F)c1)CCO2 (configuration not stated)		-28.8%	
CCCCN1C(=O)[C@@H]2C[C@@H](O)CN2C2(CN(CC(C)C)C2)C1=O		-1.68% [at 172 µM]	
O=C(Nc1cnc(-c2cccc(Cl)c2)nc1)c1ccc(F)cc1	44.7 µM (active)		
COc1ccc(C(=O)N2CCC(n3cc(-c4nc(C(C)C)no4)nn3)CC2)cc1F		-20.9%	
O=C(c1ccc(Cn2cccn2)o1)N1CCn2nc(C(O)CO)cc2C1 (configuration not stated)		3.08%	
CCOc1ccc(NC(=O)C2(Cc3cccnc3)CCCCC(=O)N2)cc1 (configuration not stated)		-22.4%	
Cc1ccc(C(=O)N2C[C@H]3CN(C4CCOCC4)C[C@@]3(C(=O)O)C2)cc1		-3.71%	
CC(C)c1noc(-c2cn(C3CCN(C(=O)c4ccc(N(C)C)cc4)C3)nn2)n1 (configuration not stated)	31.6 µM (active)		

Compound	Potency	activity change, negative = cytotoxicity	outcome
CC1=C[C@@H](CNS(=O)(=O)c2cccc(C#N)c2)[C@H](C(C)C)C[C@H]1CC(=O)N(C)Cc1cccnc1	39.8 µM (active)		
CN(C(=O)NCc1ccccc1)C1CCc2nn(CC3CC3)c(=O)n2CC1 (configuration not stated)		-7.23%	
COCCOCC(=O)N1CCC2(CC1)c1[nH]c3ccc(OC)cc3c1CCN2C		-9.77%	
O=C(Cn1nc2c(cc1=O)CCCC2)Nc1nc(-c2ccc3c(c2)OCO3)cs1		5.94%	
Cn1ncc2c(C(=O)Nc3cccc(C(F)(F)F)c3)cc(-c3cccc(C(F)(F)F)c3)nc21		-31.4%	
O=C(c1cccc(Cl)c1)N1CCC(C(=O)N2CCCC(c3nc4ccncc4[nH]3)C2)CC1 (configuration not stated)		1.44%	
CC(C)N1Cc2cc(C(=O)O)sc2C1		10.9%	
CC1=C[C@@H](CN2CCOCC2)[C@H](C(C)C)C[C@H]1Cc1nnc(-c2ccc([N+](=O)[O-])cc2)o1	39.8 µM (active)		
c1ccc(-n2cnnc2CC2CCN(Cc3ccc(-c4ccn[nH]4)o3)CC2)cc1		3.74%	
CCOc1ccccc1CN1CCC2(CCN(Cc3cncs3)CC2)Oc2ccccc21	44.7 µM (active)		
COc1cccc(CN2CC[C@@](C)(O)[C@H](N3CCCC3)C2)c1		-1.62%	
CN1CC(=O)N(c2cccc(F)c2)Cc2c(NC3CCNCC3)ncnc21		1.38%	
Cc1nn(CCO)cc1-c1c(-c2ccccc2)ncn1CC(=O)O		-9.19%	
CN1CCC(C(=O)N2CC(F)(F)C[C@H]2c2nc(C3CC3)no2)CC1		1.09%	
COCCN(C)Cc1ccc(CC2CCN(C(=O)C3(c4ccc(OC)cc4)CC3)CC2)cc1	39.8 µM (active)		
Cc1ccc(S(=O)(=O)N[C@@H]2CCOC[C@H]2OCC(=O)O)cc1		0.393%	
O=C(NC[C@H]1Cn2c(-c3ccc(F)cc3)cnc2CO1)C1CC1			inactive
O=C(NC1CCCN(c2cc(-c3ccc(Cl)cc3)[nH]n2)C1)c1ccncc1 (configuration not stated)	39.8 µM (active)		
CCc1nc(-c2c3n(c(=O)n(CC(=O)NC4CCCCC4)c2=O)CCCC3)no1		4.44%	
O=C(C1CCC1)N1CCC(Oc2cccnc2)C1 (configuration not stated)		13.3%	
C[C@H](C(=O)N1Cc2ccccc2CC2(CCN(Cc3ccncc3)CC2)C1)c1ccccc1	50.1 µM (active)		
CCCN1C(=O)NC(Cc2nc(-c3cccnn3)no2)C1=O (configuration not stated)		-0.719%	

Compound	Potency	activity change, negative = cytotoxicity	outcome
COC(=O)C1=C(C)N=C2SC=C(CC(=O)NCc3ccco3)N2C1c1cccc(F)c1 (configuration not stated)		-28.9%	
CC(c1cccs1)N(C)Cc1ccncc1 (configuration not stated)			inactive
CCC(C)NC(=O)Cc1csc2nc(C)c(-c3cc(C)n(-c4ccc(C(C)C)cc4)n3)c(=O)n12 (configuration not stated)		-13.3%	
CN1CCCN(c2ccc(C(=O)N3CCC(N4CCOCC4)CC3)cn2)CC1		-2.17%	
Cc1nn(-c2ccccc2)c2c1C(C)N(C1CN(C(=O)Nc3ccccc3)C1)C2=O (configuration not stated)		-21.4%	
CCOCc1nc(C2CCCN(C(=O)NC(C)C)C2)no1 (configuration not stated)		6.9%	
CCNC(=O)C1(CCO)CCN(c2ncccn2)C1 (configuration not stated)			inactive
CC(=O)N1CCN(C(=O)C2(Cn3cccn3)CC2)CC(O)C1 (configuration not stated)		-1.42%	
Cc1nnc([C@H]2CCN(Cc3ccc(F)cc3)C2)o1		2.67% [at 230 µM]	
CCOc1ncccc1CNC(=O)c1cc(S(N)(=O)=O)ccc1F	79.4 µM (active)		
Cn1ccc(Nc2nccc3c(=O)cc(-c4ccccn4)oc23)n1		-16.5% [at 172 µM]	
Cc1ccc(C)c(CNC(=O)c2ccc3c(c2)N(S(=O)(=O)c2ccccc2)CC3)c1		-28.2%	
COc1cccc(C(=O)N2CCC(Cc3nc(-c4cnccn4)no3)CC2)c1		-10.7%	
O=C(NCc1ccncc1)C1CC(=O)N(c2n[nH]c3cccc(F)c23)C1 (configuration not stated)		-11%	
COc1ccc(F)cc1-c1ccc(CN2CCCCC2C(=O)NCc2ccccn2)cc1 (configuration not stated)	25.1 µM (active)		
CCCNC(=O)N1CCOC[C@H](Oc2cccnc2)C1		2.59% [at 230 µM]	
CNC(=O)[C@@H]1C[C@@H](O)CN1C1CCN(C(=O)c2ccc(OC)c(F)c2)CC1		1.95%	
O=C(NCc1cccc(Cl)c1)c1ccc2nnc(Cc3ccc(Cl)cc3)n2c1	44.7 µM (active)		
O=C(NCCCn1cccn1)C1CCCCc2nnc(-c3ccccc3)n21 (configuration not stated)		-10.7%	
COCCCNc1cc(-c2ccsc2)nc2c(C)noc12		-25.3% [at 172 µM]	
COCCNC(=O)N1CCc2nn(Cc3ccccc3)c(=O)n2CC1		-1.17%	
Cc1ccc(-c2cccc(CN3CCCC3C(=O)NCC(F)(F)F)c2)cc1Cl (configuration not stated)	31.6 µM (active)		

Compound	Potency	activity change, negative = cytotoxicity	outcome
CCOc1ccc2c(n1)CCN(C(=O)Nc1ccc(OC)cc1C)C2		-5.05%	
O=c1n(CCN2CCN([S+](=O)([O-])c3cccs3)CC2)nc2n1CCCC2		-2.54%	
CN1C[C@@H](NC(=O)CC(C)(C)C)C[C@H]1c1nc(Cc2ccccc2)no1		-26.1% [at 172 µM]	
CNC(=O)c1cc(C)nc2onc(C3CCN(C(=O)c4ccc(C(F)(F)F)cc4)C3)c12 (configuration not stated)		-23.2%	
COc1ccc(CNC(=O)Cn2cccc2-c2nc(-c3ccc(F)cc3)no2)cc1		-3.89%	
CC(C)C[C@@H]1N[C@H](C(=O)NCc2ccc(F)cc2)Cc2cn(C)c3cccc1c23	70.8 µM (active)		
O=C1NCc2ccccc2CC12CCN(Cc1ccc(O)cc1)CC2		2.63%	
COc1cc(OC)cc(C(=O)N2CCCC(n3cc(-c4nc(C(C)C)no4)nn3)C2)c1 (configuration not stated)		-23.9%	
CN(C)CCNC(=O)c1nc2nc(-c3ccccc3)c(-c3cccc(F)c3)cc2n1C	50.1 µM (active)		
O=C(NCCc1nc(-c2ccccc2)cs1)C1NCCc2[nH]cnc21 (configuration not stated)			inactive
Cc1nsc(NC(=O)N2CCC(CO)CC2)n1		-4.07%	
CC(=O)N1CCc2ccc(C(=O)N3CCCCCC3)cc21		-7.22%	
COCc1nncn1C1CCN(C(=O)c2ccccc2OC(F)(F)F)CC1		3.04%	
Cc1cccc(CN2CCc3ncc(C(=O)NCc4ccccc4)n3CC2)n1	100 µM (active)		
O=C(c1ccoc1)N1CCOc2ccc(CN3CCc4ccccc4C3)cc2C1	39.8 µM (active)		
O=C(C1Cn2cccc2C(=O)N1Cc1ccccc1)N1CCOCC1 (configuration not stated)		-8.46%	
Cc1ccc(NC(=O)N2CC[C@H]3C(=O)NCCCCCN(Cc4cccnc4)[C@@H]3C2)cc1C		-11.9%	
O=C(NC1CCCN(c2ccc3nnc(C4CC4)n3n2)C1)c1ccccn1 (configuration not stated)		1.46%	
COc1ccccc1Nc1ccnc(N2CCC(NC(=O)NC(C)C)CC2)n1		-0.588%	
Cc1ccc(-c2cc(N3CCC(CNC(=O)c4ccc(N(C)C)cc4)CC3)n[nH]2)cc1			inactive
O=C(C1CCCN(c2ccnc3ccnn23)C1)N1CCCCC1 (configuration not stated)		-26.9% [at 172 µM]	
Cc1nc(N2CCC(NCCNc3ccncc3C)CC2)c2ccsc2n1	35.5 µM (active)		

Compound	Potency	activity change, negative = cytotoxicity	outcome
COc1ccc(-c2noc(CC3CCN(C(=O)CC4CCCCC4)CC3)n2)cc1	44.7 µM (active)		
C[C@@H](NC(=O)c1cccnc1)c1c(-c2ccc(F)cc2)noc1C(=O)O		4.65% [at 172 µM]	
CNC(=O)c1cc(C2CC2)nc2onc(C3CCCN3C(=O)c3ccccc3)c12 (configuration not stated)		2.63%	
CC(C)(C)c1nc(C(=O)N2CCOCC2)n2ccccc12		-9.1% [at 172 µM]	
CSc1ccc(CNC(=O)c2noc(-c3ccc(C)cc3)n2)cc1		5.61%	
CC1=NOC2(CCN(Cc3ccncc3)CC2)C1			inactive [at 172 µM]
Cc1ccc(C)c(NC(=O)Cn2nc3n(c2=O)CCCCC3)c1		1.83%	
COc1ccc(NC(=O)N[C@@H]2C=C[C@@H](c3c(C)nn(-c4ccc(C(C)(C)C)cc4)c3C)C2)cc1	31.6 µM (active)		
COc1ccc(C(=O)Nc2cccc(-c3nnc4n3CCCC4)c2)cc1		-14.6%	
Brc1cccc(-c2noc(-c3nc(-c4ccncc4)no3)n2)c1		4.91%	
O=C1CCC2(CCCN(C(=O)c3ccc(F)cc3)C2)CN1CCc1cnc[nH]1 (configuration not stated)			inactive
O=C(NCc1c[nH]c2ncccc12)c1ccccn1		-22.3% [at 172 µM]	
O=C(NC[C@H]1O[C@@H](CO)[C@@H](O)[C@H]1N1CCOCC1)Nc1ccc(OC(F)(F)F)cc1		4.47%	
O=C(CCn1ccn2nc3c(c2c1=O)CCCC3)Nc1ccc(Cl)c(C(F)(F)F)c1	44.7 µM (active)		
CN1C[C@@H](NC(=O)c2ccccc2)C[C@H]1c1nc(-c2ccccc2)no1		-13.3% [at 172 µM]	
O=C1CC2(CCN(C(=O)c3ccccc3)C2)Nc2ccccc2N1 (configuration not stated)		-16%	
CCOC(=O)c1cn(C2CN(S(=O)(=O)c3cccc(F)c3)C2)nn1		-18.3%	
COC1C(=O)N(c2cccc(F)c2)C12CCN(C(=O)C1(c3ccccc3)CC1)CC2 (configuration not stated)	44.7 µM (active)		
Cn1nccc1C(=O)N1CCCCCNC(=O)[C@@H]2CCC[C@@H]21		1.85%	
